Assay results as given in PubChem BioAssay (NCATS).
Results filed as inconclusive are left out. The source made the active and inactive calls. Calls follow the shape of the dose curve; as a rule, active = well fitted inhibition curve with a large enough effect; inconclusive = small, poorly fitted or top-dose-only effect; inactive = flat fitted curve, though single readings scatter.

What was measured:
Assay in all cases: qHTS profiling for inhibitors of Plasmodium falciparum proliferation (AID 504749); also: nearly all actives have a fitted effect of over 60% in size
Details in all cases: P. falciparum in erythrocytes, SYBR Green DNA, 72 h; series mostly up to 28.7 µM
P94_40 = system: P94_40
Procedure, shortened: (§1)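 SYBR Green fluorescence (ex 485 nm, em 535 nm) reports parasite DNA after 72 h compound exposure of infected red cells at 0.3% parasitemia, 2.5% hematocrit; signal normalized to 0.29 uM artemisinin and vehicle wells.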

PAD = system: PAD
Procedure, shortened: as §1

PC15 = system: PC15
Procedure, shortened: as §1

PC26 = system: PC26
Procedure, shortened: as §1

PC49 = system: PC49
Procedure, shortened: as §1

SC27B = system: SC27B
Procedure, shortened: as §1

TAB109 = system: TAB109
Procedure, shortened: as §1

TAB113 = system: TAB113
Procedure, shortened: as §1

TAB165 = system: TAB165
Procedure, shortened: as §1

W2 = system: W2
Procedure, shortened: as §1

Measured: Potency
Potency is read from the fitted curve at half-maximal effect.

CC1CC(OC(=O)C(O)c2ccccc2)CC(C)(C)C1 (stereo not given)
inactive: all assays above

CC(C)O
inactive: all assays above

CN1C(=O)OC(C)(C)C1=O
inactive: all assays above

Cc1ncc(C[n+]2csc(CCOP(=O)(O)OP(=O)(O)O)c2C)c(N)n1
inactive: all assays above

CC12CCC(C[N+](C)(CCC[N+](C)(C)C)C1)C2(C)C (stereo not given)
inactive: all assays above

[O-][N+](=Nc1ccccc1)c1ccccc1
inactive: all assays above

CCOC(C)OCC
inactive: all assays above

O=C(O)[C@H]1CN(C/C=C/P(=O)(O)O)CCN1
inactive: all assays above

Cc1ncc[nH]1
inactive: all assays above

CCCCCCCCCCCCOCCCN
inactive: all assays above

CC1=CCC2CC1C2(C)C (stereo not given)
inactive: all assays above

CN(C)C=Nc1c(I)cc(I)c(CCC(=O)O)c1I
inactive: all assays above

OC1OC[C@@H](O)[C@H](O)[C@@H]1O (stereo not given in full)
inactive: all assays above

CC(C)CCC[C@@H](C)[C@H]1CC[C@H]2[C@@H]3CC[C@@H]4C[C@H](O)CC[C@]4(C)[C@H]3CC[C@]12C
inactive: all assays above

Cc1cccc(C)c1NC(=O)NC1=CCCN1C
inactive: all assays above

CC(C)(CO)[C@@H](O)C(=O)NCCC(=O)NCCSSCCNC(=O)CCNC(=O)[C@H](O)C(C)(C)CO
inactive: all assays above

CCOC(=O)c1c[nH]c2cc(OCC(C)C)c(OCC(C)C)cc2c1=O
active: P94_40 126 nM | PAD 158 nM | PC15 112 nM | PC26 120 nM | PC49 141 nM | SC27B 100 nM | TAB109 89.1 nM | TAB113 112 nM | TAB165 70.8 nM | W2 53.6 nM

CC(C)OC(=O)Nc1ccc2nc(-c3cscn3)[nH]c2c1
inactive: all assays above

O=c1[nH]c(=O)n([C@H]2C[C@H](O)[C@@H](CO)O2)cc1/C=C/Br
inactive: all assays above

Cc1nc(NS(=O)(=O)c2ccc(N)cc2)nc(C)c1Br
inactive: all assays above

CC(=O)NCCCS(=O)(=O)O
inactive: all assays above

CN1CCC(OC(=O)C(Oc2ccc(Cl)cc2)Oc2ccc(Cl)cc2)CC1
inactive: all assays above

CCN(CC)CCOc1ccc2nc(N(C)C)sc2c1
inactive: all assays above

Cc1ccccn1
inactive: all assays above

NCC[C@H](O)C(=O)N[C@@H]1C[C@H](N)[C@@H](O[C@H]2O[C@H](CN)[C@@H](O)[C@H](O)[C@H]2O)[C@H](O)[C@H]1O[C@H]1O[C@H](CO)[C@@H](O)[C@H](N)[C@H]1O
inactive: all assays above

CC(=O)[O][Al][O]C(C)=O
inactive: all assays above

CC1=CC(=O)NS(=O)(=O)O1
inactive: all assays above

COc1ccc(-c2noc(CC(=O)O)c2-c2ccc(OC)cc2)cc1
inactive: all assays above

CC(=O)[C@H]1CC[C@H]2[C@@H]3C=CC4=CC(=O)CC[C@@]4(C)[C@H]3CC[C@]12C
inactive: all assays above

COC1=C(OC)C(=O)C(C/C=C(\C)CC/C=C(\C)CC/C=C(\C)CC/C=C(\C)CC/C=C(\C)CC/C=C(\C)CC/C=C(\C)CC/C=C(\C)CC/C=C(\C)CCC=C(C)C)=C(C)C1=O
inactive: all assays above

CN(CCO)CC(O)Cn1cnc2c1c(=O)n(C)c(=O)n2C (stereo not given) (tested in a mixture with another compound)
inactive: all assays above

CCOC(=S)SSC(=S)OCC
inactive: all assays above

NCCN
inactive: all assays above

CC1(C)S[C@@H]2[C@H](NC(=O)C3(N)CCCCC3)C(=O)N2[C@H]1C(=O)O
inactive: all assays above

C=CCOc1ccc(CC(=O)O)cc1Cl
inactive: all assays above

CC1C(=O)CC2C3(C)CCC2(C(C)C(=O)O)C(=O)C13 (stereo not given)
inactive: all assays above

CC(=O)Oc1cc(C(F)(F)F)ccc1C(=O)O
inactive: all assays above

COc1cc(S(C)=O)ccc1-c1nc2ncccc2[nH]1 (stereo not given)
inactive: all assays above

NCC[C@H](O)C(=O)N[C@@H]1C[C@H](N)[C@@H](O[C@H]2O[C@H](CN)CC[C@H]2N)[C@H](O)[C@H]1O[C@H]1O[C@H](CO)[C@@H](O)[C@H](N)[C@H]1O
inactive: all assays above

CN(C)c1ccc(C(=C2C=CC(=[N+](C)C)C=C2)c2c(O)c(S(=O)(=O)[O-])cc3cc(S(=O)(=O)O)ccc23)cc1
inactive: all assays above

CNC(=O)C[C@@H](N)C(=O)N[C@@H](C(=O)N[C@@H]1C(=O)N2[C@@H]1SC(C)(C)[C@@H]2C(=O)O)c1ccc(O)cc1
inactive: all assays above
